In PubChem BioAssay (NCI):
About 83,000 compounds went through this panel and 20% of them were active in at least one assay; those are over-represented in the sample as a whole.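 Plates (96-well) were seeded with cells, treated with compound at one concentration, and incubated for 48 hours before percent growth was determined.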 Unmarked numbers belong to inactive results. Active and inactive are the calls of the source. Rule for the calls: active = growth percent below 10; inactive = the rest.

Columns and labels:
Experiment in all cases: NCI-60 one-dose screen, 48 h (100 = growth as untreated, 0 = no growth, -100 = all killed)
Details in all cases: 10 µM unless noted
[1] = system: T-47D breast
[2] = system: BT-549 breast
[3] = system: MDA-MB-435 melanoma
[4] = system: SW-620 colon
[5] = system: MCF7 breast
[6] = system: HCT-116 colon
[7] = system: HCC-2998 colon
[8] = system: KM12 colon

| Structure (SMILES) | growth [1] | growth [2] | growth [3] | growth [4] | growth [5] | growth [6] | growth [7] | growth [8] |
| --- | --- | --- | --- | --- | --- | --- | --- | --- |
| COC(=O)c1cc(N=C2NC(=O)/C(=C/C=C/c3ccccc3)S2)ccc1O | 32.8% | 48.5% | -35.6% (active) | 31.4% | 17.9% | 18.2% | 49.1% |  |
| COc1ccc(C2=C(Br)C(=O)c3nc(C)ccc3C2=O)cc1 | 72.8% | 93.4% | 103% | 27.2% | 74.7% | 74.1% | 104% |  |
| COC(=O)Nc1nc2ccc(S(=O)c3ccccc3)cc2[nH]1 (stereo unspecified) | 89.1% | 77.9% | -33.4% (active) | 27.2% | 44.1% | 39.4% | 74.1% | 31.6% |
| Cc1cccc(/C=C/c2c(C(=O)/C=C/c3ccccc3)c(C)nc3ccccc23)c1 | -4.51% (active) | 2.21% (active) | -66% (active) | -14% (active) | 3.87% (active) | -56.3% (active) | -84.5% (active) |  |
| Cc1ccc(-c2nc(N3CCCNCC3)c3oc(-c4ccccc4)nc3n2)cc1 | -67.5% (active) | 81.2% | -87.9% (active) | -73.3% (active) | -74.7% (active) | -79.2% (active) | -92.1% (active) | -81.5% (active) |
| Clc1cccc(Nc2ncnc3ccc(-c4cnc5[nH]ccc5c4)cc23)c1 | 28.3% | 77.4% | 88.3% | 107% | 48.3% | 75.1% | 95% |  |
| N=C(N)c1ccc(-c2ccc(-c3ccccc3)o2)cc1 | -46% (active) | 40.8% | -91.2% (active) | -75.7% (active) | -57.2% (active) | -100% (active) | -74.5% (active) |  |
| CCSC(SCC)c1ccc(Cl)cc1 | 101% | 112% | 97.4% | 99.3% | 104% | 108% | 92.3% | 114% |
| N#C/C(=C\c1c(-c2ccccc2)[nH]c2ccccc12)C(N)=O | 83.7% | 95.6% | 15.7% | 56.9% | 50.4% | 76.9% | 78.9% |  |
| CC(O)(c1ccccc1)C(c1ccccc1)C1CCCCN1 (stereo unspecified) | 94.2% | 35.6% | 99.1% | 103% | 110% | 97.3% | 107% |  |
| CCOC(=O)c1cc(C(=O)c2cc(OC)c(OC)c(OC)c2)n2ncccc12 | 58.5% | 37% | -57.2% (active) | 33.6% | 19.7% | 11.8% | 28.3% |  |
| O=C(Nc1nc(-c2ccc(Cl)cc2)nc2c1sc(=S)n2-c1ccccc1)C(F)(F)F | -14.8% (active) | 28.3% | 50.6% | 34.3% | 57.1% | 3.7% (active) | 68.4% |  |
| CCC(=O)Oc1ccc(-c2ccccc2)cc1Br | 101% | 109% | 109% | 99.1% | 93.6% | 104% | 112% | 111% |
| C1CCC([PH+](C2CCCCC2)C2CCCCC2[PH+](C2CCCCC2)C2CCCCC2)CC1.[Au].[CH-]1CCCCC1C1CCCC[N-]1 (stereo unspecified) | -45.3% (active) | -40.4% (active) | -63.1% (active) | -76.4% (active) | -30.5% (active) | -40.5% (active) | -90.1% (active) |  |
| Fc1cnccc1C1CC(c2ccc(N3CCNCC3)cc2)=NN1 (stereo unspecified) | 82.2% | 85.3% | 105% | 93.5% | 73% | 73.8% | 102% |  |
| COc1ccc(-c2ccc(-c3ccc(C(=N)N)cc3)s2)cc1Cl | 42.6% | 93.7% | -65.2% (active) | -71.9% (active) | -65.5% (active) | -52.8% (active) | -37.8% (active) |  |
| CCOC(=O)c1csc(NC(=O)COc2ccc(/C=C3\Oc4ccccc4C3=O)cc2)n1 | 97.5% | 88.3% | 58.6% | 105% | 69% | 82.5% | 106% |  |
| COc1cc2ncnc(Nc3ccc(F)c(Cl)c3)c2cc1OCC(=O)N1CCN(c2ccccc2)CC1 | 77.4% | 106% | 95.6% | 101% | 90% | 67.7% | 97.8% |  |

| Structure (SMILES) | growth [1] | growth [2] | growth [3] | growth [4] | growth [5] | growth [6] | growth [7] | growth [8] |
| --- | --- | --- | --- | --- | --- | --- | --- | --- |
| COC(=O)c1nc(-c2ccccc2)oc1S(=O)(=O)Cc1ccccc1 | 59.9% | 80.1% | 100% | 32.9% | 78.5% | 68.9% | 111% |  |
| COc1cc(C2c3cc(OC(C)=O)c(OC)cc3CC3C(=O)OCC32)ccc1OC(C)=O (stereo unspecified) | 103% | 99.6% | 118% | 101% | 101% | 98.2% | 104% |  |
| Fc1ccc(CNc2c3ccccc3nc3ccccc23)c(F)c1 | 47.4% | 82.8% | 66.5% | 29.8% | 10.2% | 14.2% | 41.3% |  |
| Cc1ccccc1/C=C/C(=O)c1cccc(OCCCOc2cccc(C(=O)/C=C/c3ccccc3C)c2)c1 | 73.2% [3 µM] | 96.7% [3 µM] | 97.7% [3 µM] | 93.3% [3 µM] | 13.5% [3 µM] | 38.2% [3 µM] | 91.2% [3 µM] |  |
| O=C(O)CCN1C(=O)/C(=C/C(Cl)=C/c2ccccc2)SC1=S | 28.8% | 16.9% | -63.4% (active) | 7.78% (active) | 15.7% | -19% (active) | 4.75% (active) |  |
| O=C(NCc1ccc(Cl)cc1Cl)C1CCC(=O)N1c1cccs1 (stereo unspecified) | 75.8% | 86% | 97.2% | 106% | 88% | 79% | 93.4% |  |
| Cn1cc(-c2nonc2-c2cn(C)c3ccccc23)c2ccccc21 | 33.4% | 31.1% | -34.3% (active) | 24.5% | 19.4% | 11.6% | 51.2% |  |
| CC/C=C\C[C@H](O)C/C=C1/C(=O)C=C[C@@H]1C/C=C\CCCC(=O)N(C)C | 10.7% | -34.8% (active) | -18.1% (active) | -42.4% (active) | 7.79% (active) | -63.4% (active) | -90.7% (active) | -51.3% (active) |
| Cc1ccc(Nc2cc(N)nc(N)n2)cc1Cl | 76.6% | 101% | 98.9% | 112% | 74.7% | 81% | 100% |  |
| COc1ccc(F)cc1/C=C/C(=O)/C=C(/C=C/c1cc(F)ccc1OC)OB(F)F | 36.4% | 33.7% | 2.57% (active) | 14.1% | 29.2% | 0.9% (active) | 104% |  |
| CC(=O)N1N=C(c2ccc(Nc3nc(Nc4ccccc4)nc(Nc4ccccc4)n3)cc2)CC1c1ccccc1 (stereo unspecified) | 46.5% | 87.2% | 101% | 99% | 67.5% | 77.1% | 99.2% | 89.6% |
| COc1cc2c(c(OC)c1OC)CCC(c1cccc(NC(=O)c3ccc(Br)cc3)c1)O2 (stereo unspecified) | 40.4% | 87.5% | 69.1% | 91.5% | 73.2% | 71.9% | 102% |  |
| COc1cc(-c2cncn2-c2ccc(-c3nc4ccc(F)cc4s3)cc2)ccc1F | 76.3% | 85.3% | 87.4% | 54.3% | 64.3% | 37.7% | 80.2% |  |
| CCCCn1c(=O)[nH]c(N)c([C@@H]2c3c([nH]c(=O)n(CCCC)c3=O)Oc3ccc4ccccc4c32)c1=O | 81.1% | 46.9% | 5.95% (active) | -67.9% (active) | 46% | -26.3% (active) | 83.3% |  |
| Nc1[nH]n2cc(-c3ccccc3)nc2c1N=Nc1ccc(S(N)(=O)=O)cc1 | 42.8% | 59.5% | 28.9% | 26.1% | 45.5% | 22.6% | 45.5% |  |
| CCCC/C(CC)=N\NS(=O)(=O)c1ccc([N+](=O)[O-])cc1 | 95.3% | 114% | 107% | 106% | 102% | 99.6% | 107% |  |
| O=C(Nn1c2c(sc1=NC1CC1)C(=O)c1ccccc1C2=O)c1cc2ccc1CCc1ccc(cc1)CC2 | 20.4% | 37.2% | -93.2% (active) | 18.3% | 11.5% | -9.1% (active) | 61.4% |  |
